JMJD2A Tudor inh: inhibitors of human JMJD2A Tudor domain; O75164; Potency, µM (series often up to 114 µM), for inactives: at the top dose activity change, negative = inhibition, most hits filed as inhibitors; AlphaScreen JMJD2A-Tudor / H3K4me3 peptide binding; 4.4% of 390,000 active; further: on the % scale 0 is the no-effect control and ±100 the full control effect; nearly all actives have a fitted effect of over 50% in size
VDR inhibitor: blocks the human vitamin D receptor; VDR-SRC2-3 peptide fluorescence polarization, 2 h; 0.93% of 400,000 active; P11473; Potency, µM, for the others: max response, negative = inhibition, most hits filed as inhibitors; further: on the % scale 0 is the no-effect control and ±100 the full control effect
Target sequence (P11473 whole entry, looked up): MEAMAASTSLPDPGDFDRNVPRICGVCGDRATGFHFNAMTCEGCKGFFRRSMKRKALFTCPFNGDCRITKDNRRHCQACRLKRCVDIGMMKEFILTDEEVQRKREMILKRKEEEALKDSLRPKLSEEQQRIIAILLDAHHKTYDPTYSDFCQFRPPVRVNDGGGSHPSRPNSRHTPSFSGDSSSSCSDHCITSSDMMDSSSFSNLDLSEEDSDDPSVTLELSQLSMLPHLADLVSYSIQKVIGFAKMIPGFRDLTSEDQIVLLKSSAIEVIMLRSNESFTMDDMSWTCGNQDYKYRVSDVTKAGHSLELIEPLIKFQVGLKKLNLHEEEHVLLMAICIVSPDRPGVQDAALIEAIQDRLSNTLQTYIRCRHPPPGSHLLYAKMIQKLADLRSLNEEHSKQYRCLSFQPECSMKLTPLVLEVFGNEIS
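Reagent solutions, kept cold and dark, are dispensed first; compounds are then pinned in at 23 nl, plates briefly spun, and incubated 2 h at ambient temperature. Inhibition of VDR–SRC2-3 peptide binding is read by fluorescence polarization.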
BAZ2B inh: blocks human BAZ2B. Q9UIF8. AlphaScreen BAZ2B-H3K14Ac peptide displacement. Potency, µM (series often up to 114 µM), without a hit: top-dose activity change, negative = inhibition, usual class: inhibitors. 4.4% of 360,000 active. AID 504333; further: on the % scale 0 is the no-effect control and ±100 the full control effect; nearly all actives have a fitted effect of over 60% in size
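Multi-concentration screen (max 110 uM) measuring displacement of acetylated histone H3 peptide from BAZ2B by AlphaScreen, using 50 nM protein, 50 nM peptide and 10 ug/mL streptavidin donor plus Ni-chelate acceptor beads.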
G9a block: inhibitors of human histone lysine methyltransferase G9a | Potency, µM (highest dose often 102 µM), for inactives: at the top dose activity, negative = inhibition, hits mostly inhibitors | 8.8% of 350,000 active | Q96KQ7 | G9a H3K9 monomethylation, AlphaScreen, 2 h; further: on the % scale 0 is the no-effect control and ±100 the full control effect; nearly all actives have a fitted effect of over 75% in size
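Chemiluminescent proximity detection of H3K9 monomethylation, read after 10 min bead incubation in the dark. Reaction: 20 nM G9a, 500 nM biotin-H3K9 peptide, 20 uM SAM cofactor, 2 h, room temperature, following 15 min enzyme-compound preincubation.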
HP1b chromo inh: inhibitors of HP1-beta chromodomain binding to methylated histone tails; AlphaScreen HP1-beta / biotin-H3K9me3 peptide binding; Potency, µM (top dose mostly 114 µM), for the others: at the top dose activity change, negative = inhibition, actives largely listed as inhibitors; 0.56% of 390,000 active; further: nearly all actives have a fitted effect of over 70% in size
Target sequence (P83916 whole entry, looked up): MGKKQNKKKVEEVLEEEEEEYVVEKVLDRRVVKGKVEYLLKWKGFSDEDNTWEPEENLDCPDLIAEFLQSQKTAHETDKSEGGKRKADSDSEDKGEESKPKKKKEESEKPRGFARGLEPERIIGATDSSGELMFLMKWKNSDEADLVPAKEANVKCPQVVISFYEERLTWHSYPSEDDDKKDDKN
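Compound inhibition of the preformed complex between 50 nM HP1-beta and 50 nM biotinylated H3K9me3 peptide was read by AlphaScreen. Buffer was PBS pH 7.4 with 0.01% Tween-20. Incubations ran 30 min at room temperature, with 10 ug/mL donor/acceptor beads.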
PLK1 PBD block: PLK1 (human) polo-box domain binding inhibition; P53350; Plk1 PBD binding of FITC phosphopeptide, fluorescence polarization; Potency, µM, for inactives: max response, negative = inhibition, actives largely listed as inhibitors; 2.8% of 360,000 active; further: series mostly up to about 57 µM; on the % scale 0 is the no-effect control and ±100 the full control effect; nearly all actives have a fitted effect of over 65% in size
Active calls of the source: *; ? = inconclusive; . = no result shown; [ ] = remark or other dose. In the library only some 11% were active in any assay of this set; here they are far more common. The call rests on the fitted dose curve; in most records, active means well fitted curve in the direction sought with a large enough effect; inconclusive means small, poorly fitted or top-dose-only effect, or another doubt; inactive means no such curve, though single readings can be large; an effect the other way counts as inactive or inconclusive. Potency means the concentration at half of the fitted maximal effect.

SMILES	JMJD2A Tudor inh	VDR inhibitor	BAZ2B inh	G9a block	HP1b chromo inh	PLK1 PBD block
COc1ccc(C(=O)NCCNc2nc3ccc(C)cc3cc2C#N)cc1	1%	-11%	-34%	45µM*	49%	1%
O=C(CC1C(=O)NCCN1Cc1ccccc1C(F)(F)F)NCCc1ccccn1 (stereo not drawn)	-25%	?	-12%	.	26%	-14%
CCOC(=O)COc1ccc(S(=O)(=O)N2CCN(c3ccc(OC)cc3)CC2)cc1	28µM*	?	-5%	4%	-16%	?
CCOC(=O)CC(NS(=O)(=O)c1cc(-c2cc(C)no2)ccc1C)c1ccc(C)cc1 (stereo not drawn)	-11%	9%	-11%	-15%[59 µM]	5%	.
O=[N+]([O-])c1ccc(O)c(-c2nn[nH]n2)c1	3.2µM*	-23%	2.8µM*	?	?	3.4µM*
O=C(Nc1ccc2c(c1)CCC2)c1ccc(F)cc1	-5%	-5%	3%	-6%	34%	-4%
COc1ccc(-c2sc(Nc3ccc(F)c(F)c3F)nc2CCC(=O)NN)cc1	56µM*	10%	-35%	-48%	-23%	-1%
CCN1CCOC(CC(=O)Nc2cccc([N+](=O)[O-])c2)C1=O (stereo not drawn)	-2%	-2%	-29%	7.9µM*	16%	-9%
CCCC(=O)Nc1sc(C)c(-c2ccc(OC)cc2)c1C#N	10%	-9%	11%	23%[59 µM]	14%	-5%
Cc1ccc(C(=O)N2CCSC2=S)cc1	-26%	-16%	-32%	-7%	?	?
CCCc1nc2ccc(NC(C)=O)cc2c(=O)n1Cc1ccc(Cl)cc1	-21%	17%	-37%	-7%[59 µM]	12%	-9%
CC(=O)c1cc(CC=C(C)C)c(O)cc1O	12%[11.4 µM]	10%	0%[57.1 µM]	23%	-15%	30µM*
O=C1Nc2ccccc2/C1=C/c1cccnc1	-28%	?	-15%	-47%	-3%	27µM*
COC(=O)c1c(N)sc(C(=O)N2CCOCC2)c1C	-7%	0%	-6%	0%[12.7 µM]	15%	-19%
COc1ccccc1-c1nnc(SCc2ccccn2)n1C	-1%	3%	5%	20%[12.7 µM]	5%	-8%
COc1ccc2c(C)c(CC(=O)NCc3ccc(C)cc3)c(=O)oc2c1OC	-4%	3%	34%	23%[59 µM]	68%	.
CCOc1ccc2nc(NC(=O)CSc3nc(-c4ccccc4)c(C#N)c(=O)[nH]3)sc2c1	50µM*	-5%	-27%	?	?	21µM*
COc1ccc(N2CCN(c3ncnc4onc(C)c34)CC2)cc1	-26%	7%	5%[57.1 µM]	?	14%	.
CCc1ccc(C2Sc3ccccc3NC3=C2C(=O)c2ccccc23)cc1 (stereo not drawn)	25µM*	?	.	10µM*	?	.
Cc1ccc(NC(=O)CSCC(=O)N(CCC(C)C)c2c(N)n(Cc3ccccc3)c(=O)[nH]c2=O)cc1	-22%	-14%	-9%	56µM*	16%	-4%
COc1cc(/C=N/n2c(-c3cc(C)[nH]n3)n[nH]c2=S)cc(OC)c1OC	1.4µM*	8%	-32%	2.5µM*	-22%	-8%
O=C(NCCCn1ccnc1)C(=O)NCC1OCCN1S(=O)(=O)c1ccccc1 (stereo not drawn)	?	-4%	22µM*	19%	33%	-8%
Cc1cc(NCCCCO)n2c(nc3ccccc32)c1C#N	-6%	21%	?	2%[59 µM]	11%	-8%
CCOc1ccc(C(=O)N2CCC(c3nnc(-c4ccccc4OC)o3)CC2)cc1	-11%	5%	-5%	-45%[59 µM]	26%	.
COc1cccc2cc(C(=O)N3C(C)CCCC3C)c(=O)oc12 (stereo not drawn)	-5%	-3%	14%	7%[59 µM]	8%	-8%
SMILES	JMJD2A Tudor inh	VDR inhibitor	BAZ2B inh	G9a block	HP1b chromo inh	PLK1 PBD block
O=C(NC(=S)Nc1nc(-c2ccccc2)cs1)c1cccnc1	-17%	10%	-23%	2.5µM*	-6%	?
Cc1ccc(-c2nc(CN(C)C)cc(CN(C)C)c2O)cc1	?	0%	?	50µM*	27%	-12%
O=C(COc1ncnc2ccccc12)c1ccc(Cl)cc1	-14%	-1%	2%	13%[0.0925 µM]	0%	-8%
O=c1[nH]c(=O)c2nc(Br)n(C3OC(CO)C(O)C3O)c2[nH]1 (stereo not drawn)	.	3%	.	.	.	.
COc1ccccc1OCC(=O)NCC1(N2CCOCC2)CCCCC1	-21%	10%	-26%	-4%[59 µM]	4%	.
CCCCn1c(N)c(N(CCOC)C(=O)c2ccc(C)o2)c(=O)[nH]c1=O	-8%	-25%	-1%	?	20%	-2%
O=C(CN1C(=O)S/C(=C\c2ccccc2)C1=O)NCCCn1ccnc1	?	-2%	?	35µM*	30%	?
COc1cccc(C2/C(=C(/O)c3ccc4c(c3)CC(C)O4)C(=O)C(=O)N2CC2CCCO2)c1 (stereo not drawn)	-21%	-20%	-19%	23%[0.501 µM]	6%	-12%
Oc1cccc(C2c3[nH]c4ccccc4c3CCN2Cc2ccc3c(c2)CCO3)c1 (stereo not drawn)	56µM*	4%	45µM*	-44%	-35%	-2%
CCCN(CCC)S(=O)(=O)c1ccc(C(=O)Nc2nnc(CSC)o2)cc1	50µM*	-12%	?	-31%	-9%	?
N#Cc1ccccc1Sc1ccccc1N	-4%	2%	1%	11%	33%	-6%
Nc1ccc(N2CCN(CCCCN3C(=O)C4CCCN4C3=O)CC2)cc1 (stereo not drawn)	?	-26%	?	10µM*	-28%	-3%
COc1cc(/C=N/N(c2ccccc2)c2ccccc2)ccc1O	32µM*	-12%	45µM*	28µM*	-33%	-9%
C/C(=N\Nc1nc2ccccc2[nH]1)c1ccc(Cl)s1	?	-24%	?	20µM*	-11%	-8%
O=C(c1ccc(F)cc1)N1c2nc(-c3ccco3)nn2C2(CCCCC2)[C@@H]2CCCC[C@@H]21	-14%	8%	?	?	8%	.
O=C(CN1CCN(S(=O)(=O)c2ccc(F)c(Cl)c2)CC1)N1CCOCC1	11%	-8%	-3%	1.1µM*	39%	3%
c1ccc(-c2cn(-c3ccccc3)c3ncnc(N4CCCCC4)c23)cc1	-26%	-5%	-13%	?	16%	1%
COc1cccc(CN(C(=O)c2ccco2)C2CCS(=O)(=O)C2)c1 (stereo not drawn)	-6%	6%	1%	.	26%	-15%
O=C(Nc1ccccc1OC(F)F)c1cccc(S(=O)(=O)N2CCCC2)c1	?	?	?	-3%	22%	17µM*

Compound activity from PubChem.
